Source: PubChem BioAssay (National Center for Advancing Translational Sciences (NCATS))
Many of the other results were omitted from the sample, so hits are more common in it than they were.
DT40 TDP1 CPT = DT40-hTDP1 cell growth loss with CPT | chicken DT40 Tdp1-/-;hTDP1 cells + 20 nM CPT, ATP luminescence, 48 h | Potency, µM (top dose mostly 46.2 µM), inactives show at the highest dose activity change, negative = growth inhibition, actives largely listed as inhibitors | 420,000 compounds, 12% hits | AID 686979; further: potency means the concentration at half of the fitted maximal effect; nearly all actives have a fitted effect of over 55% in size
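Chicken DT40 Tdp1-/- cells complemented with human TDP1, 400 cells/well, exposed to compounds plus 20 nM camptothecin for at least 48 h at 37 C; viability read as ATP content by CellTiter-Glo luminescence.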
HT1080 IDH1KD tx = kills HT-1080 cells with IDH1 knockdown | HT-1080 IDH1 knockdown viability, ATP luminescence, 48 h | 360,000 compounds, 2% hits | AID 686971 | Potency, µM (series often up to 46.1 µM), for the others: at the highest dose activity, negative = toxicity, most hits filed as cytotoxic;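 further: potency means the concentration at half of the fitted maximal effect; 0% = DMSO wells and -100% = cell-free medium wells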
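After a 2 h attachment period, IDH1KD HT-1080 cells took pin-transferred compound for 48 h at 37 °C; ATP-based luminescence after 10 min room-temperature reagent incubation reported viability.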
DT40 TDP1 no CPT = qHTS for Inhibitors of human tyrosyl-DNA phosphodiesterase 1 (TDP1): qHTS in cells in absence of CPT | Potency, µM (titrated, usually from 46.2 µM), for the others: at the highest dose activity change, negative = growth inhibition, hits mostly inhibitors | 420,000 compounds, 15% hits | DT40 Tdp1-/- hTDP1 cells, no CPT, ATP luminescence, 48 h | AID 686978, 2013; further: potency means the concentration at half of the fitted maximal effect; nearly all actives have a fitted effect of over 55% in size
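Growth of hTDP1-complemented DT40 Tdp1-knockout cells is measured by ATP luminescence after at least 48 hr compound exposure at 37 °C, with DMSO substituting for the 20 nM CPT used in the parallel screen.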
HT1080-NT tox = kills 2HG-producing HT-1080-NT fibrosarcoma cells; HT-1080-NT fibrosarcoma viability, CellTiter-Glo ATP luminescence, 48 h; Potency, µM (titrated, usually from 46.1 µM), for the others: at the highest dose activity, negative = less viability, most hits filed as cytotoxic; 360,000 compounds, 1.6% hits;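 further: NT is the 2HG producing partner of a matched IDH1 knockdown line; potency means the concentration at half of the fitted maximal effect; 0% = DMSO-treated cells and -100% = media-only wells without cells; nearly all actives have a fitted effect of over 55% in size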
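Toxicity toward the 2HG-producing NT line was scored as %Activity, normalised to DMSO and no-cell wells, from CellTiter-Glo luminescence after 48 hours' treatment.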
IL-1B inflam inh = inhibitors of inflammasome signaling (IL-1 beta secretion); THP-1 LPS/ATP IL-1B secretion, AlphaLISA, 16 h; stronger effect = lower value; activity change, % at 57.5 µM; 360,000 compounds, 4.7% hits; in the data active means activity change below about -50%; inconclusive means mostly about -30% to -49%
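THP-1 cells pretreated 1 hr with compounds (up to 57.5 uM final), then stimulated with LPS (250 ng/mL final) plus ATP (1.25 mM final); secreted IL-1B measured by AlphaLISA after 16 hr, decreased signal indicating inhibition.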
ALOX12 inh = ALOX12 (human) lipoxygenase inhibition | 580,000 compounds, 1.1% hits | purified 12hLO, xylenol orange hydroperoxide absorbance | P18054 | Potency, µM (doses to about 108 µM), for the others: at the highest dose activity change, negative = inhibition, actives largely listed as inhibitors; further: potency means the concentration at half of the fitted maximal effect
Target sequence (P18054 whole entry, looked up): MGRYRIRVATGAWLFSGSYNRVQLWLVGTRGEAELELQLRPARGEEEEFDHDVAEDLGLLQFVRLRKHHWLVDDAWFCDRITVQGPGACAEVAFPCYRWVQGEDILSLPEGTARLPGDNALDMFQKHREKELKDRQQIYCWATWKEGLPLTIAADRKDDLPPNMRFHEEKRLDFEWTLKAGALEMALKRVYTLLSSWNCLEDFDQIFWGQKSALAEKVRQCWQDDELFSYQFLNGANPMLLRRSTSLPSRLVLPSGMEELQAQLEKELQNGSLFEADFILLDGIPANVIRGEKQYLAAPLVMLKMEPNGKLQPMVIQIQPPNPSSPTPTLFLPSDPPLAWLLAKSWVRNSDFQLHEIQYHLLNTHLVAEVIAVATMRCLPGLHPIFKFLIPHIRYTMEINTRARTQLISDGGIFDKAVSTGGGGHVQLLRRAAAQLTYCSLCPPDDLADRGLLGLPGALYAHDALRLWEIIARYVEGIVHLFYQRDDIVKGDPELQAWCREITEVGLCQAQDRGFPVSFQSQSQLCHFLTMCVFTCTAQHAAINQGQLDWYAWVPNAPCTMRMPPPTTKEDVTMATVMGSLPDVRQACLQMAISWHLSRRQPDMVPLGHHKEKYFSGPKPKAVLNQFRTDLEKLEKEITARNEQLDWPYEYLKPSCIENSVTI
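Purified human 12hLO (150 nM final) in 25 mM Hepes, 0.01% Triton X-100, pH 7.0 was preincubated 15 min at room temperature with compound. Then 40 uM arachidonic acid was added, 30 min. Hydroperoxide was read by Fe-XO absorbance ratio 573/405 nm.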
* hit, by the source's call; [ ] = another dose, or the depositor's remark. Unless noted, the call rests on the fitted dose curve; in most records, active means well fitted curve in the direction sought with a large enough effect; inconclusive means small, poorly fitted or top-dose-only effect, or another doubt; inactive means no such curve, though single readings can be large; an effect the other way counts as inactive or inconclusive. Unless noted, on the % scale 0 is the no-effect control and ±100 the full control effect.

For Cc1ccc(C)c(NC(=O)c2cc3c(N4CCSCC4)nc(C)cn3n2)c1 the results were ALOX12 inh 32%.
Screening COc1ccc(C2Oc3ccccc3C3=C2C(c2cccs2)n2ncnc2N3)cc1 (stereo not drawn) returned DT40 TDP1 CPT 21µM*, HT1080 IDH1KD tx 8.2µM*, DT40 TDP1 no CPT 23µM*, HT1080-NT tox inconclusive, IL-1B inflam inh -15 and ALOX12 inh inconclusive.
For COc1cc(OC)cc(-c2nc(C3CC(=O)N(c4ccc(Cl)cc4)C3)no2)c1 (stereo not drawn) the results were ALOX12 inh 14%.
CCCC(=O)Nc1nc2ccc(OC)cc2s1 was read as DT40 TDP1 CPT 15µM*, HT1080 IDH1KD tx 0%, DT40 TDP1 no CPT inconclusive, HT1080-NT tox 3%, IL-1B inflam inh 11 and ALOX12 inh -1%.
For Cn1cc(C2N=C(N)Nc3nc4ccccc4n32)c2cc(F)ccc21 (stereo not drawn) the results were ALOX12 inh -30%.
For O=C1NC[C@H](CCCCN2CCN(CCc3ccc(O)cc3)C(=O)C2=O)N(CCC2CCCCC2)C1=O the results were DT40 TDP1 CPT -5%, HT1080 IDH1KD tx 5%, DT40 TDP1 no CPT -19%, HT1080-NT tox 17%, IL-1B inflam inh 0 and ALOX12 inh -7%.
CCOC(=O)C1CCN(C(=O)Cn2c(=O)cc(C)c3c(C)nn(C)c32)CC1 was read as DT40 TDP1 CPT 26µM*, DT40 TDP1 no CPT 18µM* and ALOX12 inh -9%.
For O=C(COc1cccc(NC(=O)c2cccc([N+](=O)[O-])c2)c1)c1ccc(Br)cc1 the results were DT40 TDP1 CPT inconclusive, HT1080 IDH1KD tx inconclusive, DT40 TDP1 no CPT inconclusive, HT1080-NT tox -16%, IL-1B inflam inh -72* and ALOX12 inh 0%.
CCC1CCC(C(=O)Nc2ccc(Br)c(C)c2)CC1 (stereo not drawn) was read as ALOX12 inh -6%.
COc1cc(OC)cc(C(=O)NCC(=O)NCCN2C(=O)S/C(=C\c3ccccc3Cl)C2=O)c1 was read as DT40 TDP1 CPT inconclusive, HT1080 IDH1KD tx -8%, DT40 TDP1 no CPT inconclusive, HT1080-NT tox -1%, IL-1B inflam inh -10 and ALOX12 inh 3%.
Screening CCC(C)Sc1ccc([C@H]2N[C@@](CC(C)C)(C(=O)OC)[C@H]3C(=O)N(CC)C(=O)[C@@H]23)cc1 (stereo partly drawn) returned DT40 TDP1 CPT inconclusive, HT1080 IDH1KD tx 7%, DT40 TDP1 no CPT inconclusive, HT1080-NT tox 8%, IL-1B inflam inh 0 and ALOX12 inh -13%.
CN(C)[C@@H]1CN(C(=O)c2ccc(F)cc2F)C[C@H]1CO was read as ALOX12 inh 14%.
For CC(NC1=CC(=O)c2cccnc2C1=O)C(O)c1ccccc1 (stereo not drawn) the results were DT40 TDP1 CPT 1.5µM*, HT1080 IDH1KD tx 6.5µM*, DT40 TDP1 no CPT 3.3µM*, HT1080-NT tox 18µM*, IL-1B inflam inh -100* and ALOX12 inh inconclusive.
`O=C(CCCN1C(=O)C(c2ccccc2)Oc2cccnc21)Nc1ccccc1C(F)(F)F` (stereo not drawn) gave DT40 TDP1 CPT -17%, DT40 TDP1 no CPT 2% and ALOX12 inh -17%.
For Cc1ccccc1C(=O)N1CCC2(CC1)N(c1ccccc1)C(=O)CS2(=O)=O the results were ALOX12 inh -1%.
For Cc1ccc(-n2ncc3c(SCc4cccnc4)ncnc32)c(C)c1 the results were DT40 TDP1 CPT 16µM*, HT1080 IDH1KD tx inconclusive, DT40 TDP1 no CPT 12µM*, HT1080-NT tox inconclusive, IL-1B inflam inh -13 and ALOX12 inh 15%.
For Cc1cc(C(=O)COC(=O)c2cccnc2Cl)c(C)n1CC1CCCO1 (stereo not drawn) the results were DT40 TDP1 CPT 23µM*, HT1080 IDH1KD tx 0%, DT40 TDP1 no CPT inconclusive, HT1080-NT tox 4%, IL-1B inflam inh 25 and ALOX12 inh inconclusive.
Screening Cc1cccc(OCC(=O)N(Cc2ccccc2)c2c(N)n(Cc3ccccc3)c(=O)[nH]c2=O)c1 returned DT40 TDP1 CPT 18µM*, HT1080 IDH1KD tx -13%, DT40 TDP1 no CPT inconclusive, HT1080-NT tox -3%, IL-1B inflam inh inconclusive and ALOX12 inh -6%.
O=C(N/N=C/c1ccc(O)cc1O)c1ccncc1 was read as DT40 TDP1 CPT 8.2µM*, HT1080 IDH1KD tx 7.3µM*, DT40 TDP1 no CPT 4.6µM*, HT1080-NT tox inconclusive, IL-1B inflam inh 176 and ALOX12 inh 21%.
`COC(=O)c1c(NC(=O)CN2C(=O)NC3(CCC(C)CC3)C2=O)sc2c1CCC2` (stereo not drawn) gave DT40 TDP1 CPT 15µM*, HT1080 IDH1KD tx -3%, DT40 TDP1 no CPT 16µM*, HT1080-NT tox -2%, IL-1B inflam inh 16 and ALOX12 inh 1%.
`O=C(Cc1c(F)c(F)c(F)c(F)c1F)Nc1nc(-c2ccccc2)cs1` gave DT40 TDP1 CPT inconclusive, HT1080 IDH1KD tx 16µM*, DT40 TDP1 no CPT 16µM*, HT1080-NT tox inconclusive, IL-1B inflam inh -79* and ALOX12 inh -23%.
Screening CCCc1[nH]nc2c1C(c1cn[nH]c1-c1ccc(F)cc1)C(C#N)=C(N)O2 (stereo not drawn) returned DT40 TDP1 CPT 9.2µM*, HT1080 IDH1KD tx -27%, DT40 TDP1 no CPT 10µM*, HT1080-NT tox inconclusive and IL-1B inflam inh -90*.
For Cc1ccc(-n2ncc(C(=O)NC3CC3)c2C2CCN(C(=O)OC(C)(C)C)CC2)cc1 the results were DT40 TDP1 CPT -18%, HT1080 IDH1KD tx 18%, DT40 TDP1 no CPT -3%, HT1080-NT tox 15%, IL-1B inflam inh 36 and ALOX12 inh 1%.
`Cc1cc2oc(=O)cc(CN3CCN(C)CC3)c2cc1O` gave ALOX12 inh -29%.
For CCOC(=O)N(C)c1c(CC)nc2c(OCc3ccc(F)c(F)c3)cccn12 the results were DT40 TDP1 CPT inconclusive, HT1080 IDH1KD tx -1%, DT40 TDP1 no CPT 21µM*, HT1080-NT tox 2%, IL-1B inflam inh -7 and ALOX12 inh 0%.
COc1ccccc1CNC(=O)CCCCn1c(=O)c2ccccc2n(Cc2ccccc2F)c1=O was read as DT40 TDP1 CPT 3.7µM*, DT40 TDP1 no CPT 2.3µM* and ALOX12 inh -12%.
